Results as given in PubChem BioAssay (NCI).
Compounds without any hit were thinned out: in the full panel of roughly 79,000, 15% have a hit. No stated cut-off is given here; in the data, active means growth inhibition above about 70%; inactive means the rest.

Assays:
[1] = NCI Yeast Anticancer Drug Screen. Data for the rad50 strain (AID 155);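 further: 0% = growth of vehicle-only cultures of the same strain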; conditions: S. cerevisiae rad50 strain growth inhibition; at 50.0 µM; stronger effect = higher value
In short: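 Growth of the mutant yeast was measured after compound exposure and referenced to vehicle-treated cultures.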

[2] = NCI Yeast Anticancer Drug Screen. Data for the mec2-1 strain (AID 157); conditions: S. cerevisiae mec2-1 strain, at 50.0 µM, stronger effect = higher value
In short: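 Mutant yeast (mec2-1) grown with compound; growth inhibition relative to vehicle control reported.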

[3] = NCI Yeast Anticancer Drug Screen. Data for the sgs1 mgt1 strain (AID 161);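 further: 0% = growth of cultures given vehicle only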; conditions: S. cerevisiae sgs1 mgt1 strain, at 50.0 µM, stronger effect = higher value
In short: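 Compounds are added to genetically altered yeast, and growth is compared with cultures given vehicle alone to give percent inhibition.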

[4] = NCI Yeast Anticancer Drug Screen. Data for the cln2 rad14 strain (AID 165);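 further: 0% = growth equal to vehicle treated cultures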; conditions: S. cerevisiae cln2 rad14 strain, at 50.0 µM, stronger effect = higher value
In short: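 Readout is yeast growth inhibition versus vehicle-treated controls, using a strain with cln2 and rad14 alterations exposed to compound.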

[5] = NCI Yeast Anticancer Drug Screen. Data for the bub3 strain (AID 167); conditions: S. cerevisiae bub3 mutant strain, at 50.0 µM, stronger effect = higher value
In short: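 Whole-cell yeast assay. The mutant strain was incubated with compounds, and growth inhibition was determined by comparison with vehicle-treated cells.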

[6] = NCI Yeast Anticancer Drug Screen. Data for the mlh1 rad18 strain (AID 175); conditions: S. cerevisiae mlh1 rad18 strain growth inhibition; at 50.0 µM; stronger effect = higher value
In short: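 Genetically defined yeast (DNA repair-deficient) exposed to compounds; growth inhibition determined relative to vehicle.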

Measured: growth inhibition

COc1ccc(/C=C/C=C2C(=O)NC(=S)NC2=O)cc1
inactive: [1] 25.6% | [2] 4.55% | [3] 29.1% | [4] 11.2% | [5] 0.75% | [6] 25.2%

O=[Se](=O)(O)O
inactive: [1] -45% | [2] -20.2% | [3] -8.4% | [4] -74.7% | [5] -12.6% | [6] -14.5%

CCCCCC(N)CC(=O)O (stereo not given)
inactive: [1] 8.95% | [2] -21.1% | [3] 4.25% | [4] 8.1% | [5] -2.25% | [6] 9.85%

CC(=O)[C-](Br)C(C)=O.CC(=O)[C-](Br)C(C)=O.CC(=O)[C-](Br)C(C)=O.[Ru+3]
inactive: [1] 1.05% | [2] 1% | [3] -15.9% | [4] -15.1% | [5] 17.8% | [6] 14.5%

Cc1ccc(P(=S)(c2ccccc2)c2ccccc2)c2ccccc12
inactive: [1] 9.9% | [2] 0.45% | [3] -1.5% | [4] 10.6% | [5] 20% | [6] -4.25%

COc1ccc2c(c1)C1(C)CCN(C)CC(C1)C2O (stereo not given)
inactive: [1] 47.2% | [2] 13.6% | [3] 15.6% | [4] 22.9% | [5] -1% | [6] 23.2%

O=C(O)c1cc([N+](=O)[O-])cc([N+](=O)[O-])c1
inactive: [1] -3% | [2] 1.3% | [3] 2.75% | [4] -34.2% | [5] -30.9% | [6] 43.2%

CN1CN(c2ccccc2)C2(CCN(CCC3Oc4ccccc4O3)CC2)C1=O
inactive: [1] -22.4% | [2] 6.45% | [3] -0.4% | [4] -1.2% | [5] -1.35% | [6] 3.35%

NC(=O)Nc1ccc([As](O)O)cc1
inactive: [1] 11.3% | [2] -2.4% | [3] -0.45% | [4] 11.8% | [5] -20% | [6] 15%

CC(=O)C(N)Cc1ccccc1 (stereo not given)
inactive: [1] 24.4% | [2] 17.2% | [3] 10% | [4] -26.6% | [5] 23.2% | [6] 15.2%

O=C1NC(=O)C(=Cc2ccco2)C(=O)N1
inactive: [1] -4.4% | [2] -26.4% | [3] -7.85% | [4] 5.65% | [5] -31.6% | [6] -3.3%

C/C(=N\O)C(CN1CCCCC1)C(c1ccccc1)c1c(O)c2ccccc2oc1=O (stereo not given)
inactive: [1] 17.9% | [2] 2.05% | [3] 24.6% | [4] 28.6% | [5] 21.4% | [6] 26.9%

CN1[C@@H](CC(=O)c2ccccc2)CCC[C@H]1CC(=O)c1ccccc1
inactive: [1] 21.2% | [2] 5.4% | [3] 42.5% | [4] 37.3% | [5] 28.2% | [6] 1.25%

COc1ccc2c(c1O)CN1CCc3cc4c(cc3C1C2)OCO4 (stereo not given)
inactive: [1] 40.5% | [2] 22.1% | [3] 28.6% | [4] 25.9% | [5] 43.2% | [6] 19.9%

Cc1ccc(C(=O)CN)cc1
inactive: [1] 10.4% | [2] 0.05% | [3] -1.35% | [4] 4% | [5] 3.45% | [6] -9.5%

CC(Cl)CN1CCCCC1 (stereo not given) (tested in a mixture with another compound)
inactive: [1] 15.2% | [2] 1.25% | [3] 23.8% | [4] 7.75% | [5] 3.2% | [6] 17.9%

c1ccc(CC2NC(Cc3ccccc3)N3C(Cc4ccccc4)N23)cc1 (stereo not given)
inactive: [1] -2.65% | [2] 1.9% | [3] 0.9% | [4] -6.25% | [5] 9% | [6] 3.45%

C[C@]12CC[C@H](O)C=C1CC[C@@H]1[C@@H]2CC[C@]2(C)C(c3ccc(=O)oc3)CC[C@]12O (stereo not given in full)
inactive: [1] -2.85% | [2] -12.9% | [3] 17.9% | [4] 10.9% | [5] 0.05% | [6] 8.75%

COC(=O)C1=CCCN(C)C1
inactive: [1] 0.15% | [2] -0.6% | [3] 10.2% | [4] -0.4% | [5] 2.15% | [6] 3.7%

COc1cc(C2c3cc4c(cc3C(O)[C@H]3COC(=O)[C@@H]23)OCO4)cc(OC)c1O (stereo not given in full)
inactive: [1] -36.4% | [2] -28.7% | [3] -28.8% | [4] 16.6% | [5] 6.55% | [6] -7.9%
